Only some compounds are listed: those with a hit (about 6.8% of all), similar ones and a draw of the others.
Fluor 339 460: intrinsic fluorescence of library compounds, ex339/em460 – biochemical, MLSMR library, data from DPM-DC assay, artefact control, profiling panel. compound autofluorescence, ex339/em460 nm, NADH buffer; stronger effect = higher value; 1 = no-compound wells, NADH background. fluorescence fold increase at 10 µM. hit rate 5.5% among 65,000;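 active = at 10 µM, mean starting fluorescence two-fold or more over control wells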;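 also: signal is the first read of a kinetic run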
MK inhibit: S. pneumoniae MK inhibitors, primary screen, biochemical, PK/LDH-coupled NADH absorbance. AID 555, 2006. inhibition, % at 10 µM. purified MK, PK/LDH-coupled NADH absorbance 340 nm. mevalonate kinase [Streptococcus pneumoniae D39]. hit rate 0.48% among 65,000;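 active = ranked among the strongest by inhibition in the single 10 µM screen, a fixed top-ranked set picked for dose follow-up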
Spn DPM-DC inh: S. pneumoniae DPM-DC inhibitors, primary screen, biochemical, PK/LDH-coupled NADH fluorescence. diphosphomevalonate decarboxylase (Streptococcus pneumoniae D39). purified DPM-DC. calls only at 10 µM. hit rate 0.49% among 65,000. AID 556, 2006;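 active = the 320 compounds with the highest percent inhibition in the single-dose primary screen, excluding strongly autofluorescent ones, cut at about 32% in these data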;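 also: kinetic rate of NADH fluorescence loss reporting ADP formed by the decarboxylase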
NADH coupling: inhibitors of PK/LDH coupling enzymes, profiling panel, artefact control, biochemical, MLSMR library; coupled PK/LDH NADH assays, four targets; IC50, µM (top dose mostly 10 µM), for the others: at the top dose inhibition; hit rate 0.02% among 65,000; AID 774, 2007;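 active = single-dose screening hits from any of four coupled enzyme assays that gave an IC50 when retested across doses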;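 also: the DPM-DC format reads NADH fluorescence rather than 340 nm absorbance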
Spn PMK inh: S. pneumoniae PMK inhibitors, primary screen, biochemical, mevalonate pathway, pilot trial included. phosphomevalonate kinase (Streptococcus pneumoniae D39). purified PMK, PK/LDH-coupled NADH absorbance 340 nm. inhibition, % at 10 µM. hit rate 0.49% among 65,000;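 active = top-ranked compounds by inhibition in the single 10 µM screen, taking a fixed number of the strongest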;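 also: 0% = full reaction with DMSO carrier and 100% = background rate without enzyme reaction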
A340 absorber: compound light absorbance at 340 nm, profiling panel, artefact control, biochemical, MLSMR library, data from PS, PMK, MK assays | compound absorbance at 340 nm, fold over control | 65,000 tested, under 10 active | AID 708, 2007 | fold change at 10 µM;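 active = at 10 µM dose, initial 340 nm absorbance at least 2 fold that of control wells; inactive = change under 2 fold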;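 also: initial absorbance extrapolated from kinetic A340 decline of NADH oxidation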
Starred values were filed as active, the others as inactive; i = inactive; . = no result given; + = active, no number.

SMILES	Fluor 339 460	MK inhibit	Spn DPM-DC inh	NADH coupling	Spn PMK inh	A340 absorber
CC1c2nc3ccccc3n2C(CC(=O)NCc2ccccn2)C(=O)N1Cc1ccccc1 (centres undefined)	1.05	6.0	i	2.0%	6.0	0.98
CCc1cc2c(=O)c(-c3nc4ccccc4n3C)c(COCC(=O)O)oc2cc1O	1.47	3.0	i	3.0%	1.0	1.13
COc1ccc(-c2cc(C(F)F)n3ncc(C(=O)N4CCSCC4)c3n2)cc1	3.46*	15.0	.	12.0%	8.0	1.2
O=C(Nc1ccc2nn(-c3ccccc3)nc2c1)c1ccc2c(c1)OCCO2	2.19*	9.0	.	5.0%	0.0	1.15
O=C(Nc1ccc(Oc2ccccc2)cc1)c1cnc2n(c1=O)CCS2	1.91	2.0	i	11.0%	3.0	1.06
O=C(c1ccco1)N1CCN(c2nc3ccccc3c(=O)n2-c2ccccc2)CC1	1.75	4.0	i	3.0%	4.0	1.07
Cc1cc(Cn2ccnc2)c(C)cc1Cn1ccnc1	1.05	8.0	i	1.0%	0.0	1
CCOC(=O)CSc1nnc(N)s1	1.08	0.0	i	6.0%	17.0	1.03
CCN(CC)CCCN(Cc1cc2cc3c(cc2[nH]c1=O)OCCO3)C(=O)Nc1ccc(F)cc1	3.19*	.	i	11.0%	6.0	1.08
COc1cc2nc(C3CCC3)n(NC(=O)C3CCCC(OC)C3)c(=O)c2cc1OC (centres undefined)	1.01	9.0	i	4.0%	+	0.97
CC(/C=C/c1ccccc1)NC(N)=O (centres undefined)	0.98	23.0	i	8.0%	0.0	0.99
COCCN(CCOC)c1cc(C)c(C#N)c2nc3ccccc3n12	3.78*	6.0	.	10.0%	13.0	1.06
OC(COc1ccc2c(c1)OCO2)CN1CCc2ccccc2C1 (centres undefined)	1.03	2.0	i	7.0%	20.0	0.98
COC(=O)c1cc(Br)c(=O)n(Cc2ccc(OC)c(OC)c2)c1	1.11	3.0	i	11.0%	12.0	1.02
CCOC(=O)c1cc2c(=O)n3cccc(C)c3nc2n(Cc2cccnc2)c1=N	2.25*	6.0	.	3.0%	0.0	1.03
COC(=O)c1c(NC(=O)c2ccoc2C)sc2c1CCC2	2.44*	5.0	+	14.0%	4.0	1.09
COc1ccc(-n2nc(C(=O)NCC(=O)NCc3ccco3)c3ccccc3c2=O)cc1	1.15	7.0	i	4.0%	5.0	1.02
Cc1ccc(-c2cc(C(F)F)n3ncc(C(=O)N4CCN5CCCC5C4)c3n2)cc1 (centres undefined)	1.79	0.0	i	5.0%	1.0	1.1
O=C(NCc1ccc(N2CCCC2=O)cc1)Nc1cccc(Cl)c1	1.11	8.0	i	6.0%	8.0	1.02
CC(CCc1ccccc1)NCC(O)c1ccc(O)c(C(N)=O)c1 (centres undefined)	2.48*	6.0	.	2.0%	0.0	1.02
O=C1NC(c2ccc3c(c2)OCO3)Nc2ccccc21 (centres undefined)	4.85*	6.0	.	9.0%	11.0	0.99
CCCCn1c(=NC(=O)c2ccc3c(c2)OCO3)c(C#N)cc2c(=O)n3cccc(C)c3nc21	2.3*	4.0	i	11.0%	5.0	1.06
CCOC(=O)Cc1c(C)nc2c(-c3ccc(Cl)cc3)c[nH]n2c1=O	2.12*	5.0	.	7.0%	8.0	1.12
COc1ccc(NC(=O)C2CC(=O)OC2(C)C)cc1 (centres undefined)	2.25*	1.0	.	1.0%	0.0	1
COc1ccc(C(=O)N2CCc3cc(OC)c(OC)cc3C2)cc1OC	1.14	4.0	i	3.0%	6.0	1.07
SMILES	Fluor 339 460	MK inhibit	Spn DPM-DC inh	NADH coupling	Spn PMK inh	A340 absorber
c1csc(-c2nnc(-c3ccc(N4CCOCC4)cc3)o2)c1	3.71*	9.0	.	14.0%	19.0	1.17
CCOC(=O)c1c(C)n(C)c2ccc(OC)c(NS(=O)(=O)c3ccc(Cl)s3)c12	1.14	3.0	i	27.0%	78.0*	1.06
O=C(COc1ccc2c(c1)CCC2)N1CCc2ccccc21	1.09	2.0	i	5.0%	13.0	1.02
COC(=O)c1[nH]c2ccccc2c1NC(=O)CN1CCN(Cc2ccc3c(c2)OCO3)CC1	1.61	13.0	i	9.0%	6.0	1.01
Cc1ccc(O)c(CC(C)C)n1	2.04*	2.0	i	3.0%	0.0	1.08
Cc1c(/C=N/n2cnnc2)c2ccccc2n1CCOc1ccc(Cl)cc1	1.03	10.0	i	4.0%	0.0	1.13
COc1ccc(CNc2nc3nc(C)cc(C)n3n2)cc1OC	1.06	4.0	i	1.0%	5.0	1.01
COCC(=O)Nc1nc2n(n1)C(c1ccc(Cl)cc1)CC(c1ccc(OC)cc1)N2 (centres undefined)	2.52*	10.0	i	12.0%	6.0	0.99
CC(=O)Nc1c(-c2ccc(F)cc2)nc2ccccn12	1.73	4.0	.	1.0%	1.0	1.01
COc1cc(CCC(=O)N2CCN(c3ccc(N4CCOCC4)nn3)CC2)cc(OC)c1OC	2.16*	8.0	.	12.0%	15.0	1.03
Clc1ccccc1OCCCCN1CCCC1	1.11	40.0*	i	16.0%	7.0	1.04
O=C(O)c1ccc(NS(=O)(=O)c2ccc(Cl)cc2)cc1	1.07	14.0	i	7.0%	3.0	1.03
Cc1ccc2[nH]c3c(=O)n(CCCN4CCOCC4)cnc3c2c1	2.74*	10.0	i	12.0%	0.0	1.07
c1ccc2c(c1)[nH]c1c(N3CCCC3)ncnc12	1.36	13.0	i	10.0%	13.0	1.06
COc1ccc(C(=O)Nc2cccc3c2C(=O)NC3=O)cc1S(=O)(=O)N1CCOCC1	1.47	4.0	i	14.0%	25.0*	1.05
CCn1cc(C(=O)Nc2ccc(C(=O)N3CCCC3)cc2)c(=O)c2ccc(C)nc21	1.07	3.0	i	3.0%	6.0	1.02
Cc1ccc(N2C(=O)c3oc4ccccc4c(=O)c3C2c2cccc(O)c2)nc1 (centres undefined)	1.03	11.0	i	4.0%	11.0	0.98
CCN1CCCC1Cn1cnc2c([nH]c3cccc(Cl)c32)c1=O (centres undefined)	2.16*	9.0	i	6.0%	4.0	1.02
CCn1c(SCC(=O)NC(=O)Nc2ccc3c(c2)OCCO3)nnc1-c1cccs1	1.03	0.0	i	9.0%	24.0	1.05
CCOC(=O)CC(Nc1nc(N2CCOCC2)nc(N2CCOCC2)n1)c1ccccc1Cl (centres undefined)	1.08	7.0	i	7.0%	15.0	1.01
Cc1c(C)c2cc(Cl)c(O)c(CN3CCN(C)CC3)c2oc1=O	2.32*	2.0	.	4.0%	5.0	1.15
Cc1cc(C)c2c(=O)n(CC(=O)NCCCN3CCN(c4ccccc4F)CC3)sc2n1	1.29	27.0	+	11.0%	8.0	1.01
Cc1cc(NC(=O)c2cc(-c3cccnc3)nc3c(C)c(C)ccc23)no1	2.89*	3.0	i	3.0%	5.0	1.06

Screening results: PubChem, SRMLSC
